# Experimental data taken from PubChem BioAssay (Tox21).
# A number with no mark means an inactive call. Records with an inconclusive call do not appear. A call without a number means that no potency is given here. The source made the active and inactive calls. Unless noted, calls come from the whole dose curve; as a rule, active = well fitted curve in the direction sought with a large enough effect in the repeat runs; inconclusive = weak or mixed curves; inactive = no such curve, though single readings can be large; an effect the other way counts as inactive or inconclusive.
# How the values were obtained:
# [1] = qHTS assay to identify small molecule antagonists of the sonic hedgehog signaling (Shh) pathway (AID 1259369; calls by dose curve; note: nearly all actives have a fitted effect of over 45% in size; note: potency is the fitted concentration of half-maximal effect)
# In short: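 3T3Gli1-Luc, conditioned-medium-stimulated, 24hr cpd, 37C/5% CO2; Gli1-driven firefly Luc luminescence after 30min RT with luciferase reagent. Cells plated 4hr before cpd.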
# [2] = molecular target: Estrogen receptor beta (Homo sapiens) (UniProt Q92731); experiment: qHTS assay to identify small molecule agonists of the estrogen receptor beta (ER-beta) signaling pathway (AID 1259377; active = well fitted activation curve with a large enough effect in the signal ratio in the repeat runs, not every such curve was filed as active; the % refers to the signal ratio)
# In short: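 Reporter cells (HEK293T, ER-beta-UAS-bla) receive compounds or DMSO after a 6 hr pre-incubation. They then incubate 16 hr at 37C/5% CO2, and fluorescence from LiveBLAzer B/G substrate is measured after 2 hours at room temperature.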
# [3] = molecular target: Estrogen receptor beta (Homo sapiens) (UniProt Q92731); experiment: qHTS assay to identify small molecule antagonists of the estrogen receptor beta (ER-beta) signaling pathway (AID 1259378; active = well fitted inhibition curve with a large enough effect in the signal ratio in the repeat runs, not every such curve was filed as active; the % refers to the signal ratio; note: potency is the fitted concentration of half-maximal effect)
# In short: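 Antagonist mode: compounds added to beta-lactamase reporter HEK293T ER-beta-UAS cells stimulated with E2 (1nM final), 16 hr at 37C. LiveBLAzer B/G FRET substrate, 2 hours room temperature, fluorescence read-out.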
# [4] = qHTS assay to identify small molecule agonists of the androgen receptor (AR) signaling pathway in the presence of an antagonist - cell viability counter screen (AID 1259379); note: nearly all actives have a fitted effect of over 25% in size; note: potency is the fitted concentration of half-maximal effect
# In short: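 Cells: MDA-kb2 (MMTV-luc, AR and GR elements), 3,000/well, 5 hr settle. Added: nilutamide 3.0uM final, then compounds (15 conc.). Incubation: 16 hr, 37C, no CO2. Read-out: CellTiter-Fluor, 1 hr, fluorescence.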
# [5] = qHTS assay to identify small molecule agonists of the estrogen receptor beta (ER-beta) signaling pathway - cell viability counter screen (AID 1259380); note: nearly all actives have a fitted effect of over 30% in size; note: potency is the fitted concentration of half-maximal effect
# In short: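 HEK293T ER-beta-UAS-bla; 2% CS-FBS; 6 hr pre-plate, 16 hr cpd at 37C/5% CO2; LiveBLAzer read first, then CellTiter-Glo 30 min RT, luminescence.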
# [6] = qHTS assay to identify small molecule antagonists of the estrogen receptor beta (ER-beta) signaling pathway - cell viability counter screen (AID 1259382);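 note: HEK293T cells carrying ER-beta-UAS-bla reporter stimulated with estradiol; series mostly up to about 92 µM; nearly all actives have a fitted effect of over 55% in size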
# In short: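 Cells: ER-beta-UAS-bla HEK293T, 2,000/well, 2% CS-FBS, 6 hr settle. Cpd + E2 (1nM final), 16 hr, 37C/5% CO2. Bla FRET substrate 2 hr RT, then CellTiter-Glo 30 min RT, luminescence.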
# [7] = molecular target: Estrogen receptor (Homo sapiens) (UniProt P03372); experiment: qHTS assay to identify small molecule agonists of the estrogen receptor alpha (ER-alpha) signaling pathway in the presence of an antagonist (AID 1259383; calls by dose curve; note: top concentration of the series differs between compounds; nearly all actives have a fitted effect of over 15% in size)
# In short: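 VM7Luc4E2, endog. ER-alpha + 4×ERE-luc; charcoal-stripped FBS, phenol red-free, 5 d; 24hr plating; +10.0nM ICI-182,780 (final); cpds 15 conc, 22hr, 37C/5% CO2; ONE-Glo luminescence.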
# [8] = qHTS assay to identify small molecule agonists of the estrogen receptor alpha (ER-alpha) signaling pathway in the presence of an antagonist - cell viability counter screen (AID 1259386);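 note: cells exposed to compounds for 22 h at 37 °C before the viability read; nearly all actives have a fitted effect of over 30% in size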; note: potency is the fitted concentration of half-maximal effect
# In short: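 VM7Luc4E2, stripped-serum pre-culture 5 d; 24hr plating; +ICI-182,780 10.0nM final; cpds 15 conc, 22hr, 37C/5% CO2; CellTiter-Fluor added at 21hr, fluorescence 1hr later.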
# [9] = molecular target: Progesterone receptor (Homo sapiens) (UniProt P06401); experiment: qHTS assay to identify small molecule agonists of the progesterone receptor (PR) signaling pathway (AID 1346784; calls by dose curve; note: nearly all actives have a fitted effect of over 30% in size)
# In short: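 Reporter assay, GripTite PR-UAS-bla HEK 293T cells: 16 hr exposure to DMSO-dissolved compounds at 37C, 5% CO2, in steroid-depleted (2% charcoal-stripped FBS) medium; beta-lactamase measured by FRET fluorescence.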
# [10] = qHTS assay to identify small molecule antagonists of the progesterone receptor (PR) signaling pathway - cell viability counter screen (AID 1346798); note: nearly all actives have a fitted effect of over 50% in size; note: potency is the fitted concentration of half-maximal effect
# In short: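 In the same plates used for the beta-lactamase readout, cell viability of compound- and R5020-treated PR-UAS-bla HEK293T cells (16 hr, 37C) was assessed by CellTiter-Glo luminescence.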
# [11] = qHTS assay to identify small molecule agonists of the progesterone receptor (PR) signaling pathway - cell viability counter screen (AID 1346799; calls by dose curve; note: nearly all actives have a fitted effect of over 45% in size; note: potency is the fitted concentration of half-maximal effect)
# In short: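 Multiplexed viability read: CellTiter-Glo luminescence, 30 min RT, following LiveBLAzer FRET measurement on PR-UAS-bla HEK293T cells exposed to compounds 16 hr.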
# [12] = qHTS assay to identify small molecule antagonists of the TGF-beta/Smad signaling pathway - cell viability counter screen (AID 1346824); note: nearly all actives have a fitted effect of over 50% in size
# In short: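 Cytotoxicity counter-screen run in the same wells as the beta-lactamase Smad reporter read: CellTiter-Glo luminescence after 30 min at room temperature. HEK 293T SBE-bla cells had 5 hr compound exposure at 37 C with TGF-beta1 (0.25 ng/mL stock).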
# [13] = qHTS assay to identify small molecule agonists of the TGF-beta/Smad signaling pathway - cell viability counter screen (AID 1346829); note: top concentration of the series differs between compounds; nearly all actives have a fitted effect of over 45% in size
# In short: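 Same-well cytotoxicity: CellTiter-Glo added after the 2 hr room-temperature beta-lactamase substrate step, luminescence measured 30 min later; cells had 5 hr of compound at 37 C.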
# [14] = qHTS assay to identify small molecule agonists of the TGF-beta/Smad signaling pathway (AID 1346859; active = well fitted activation curve with a large enough effect in the signal ratio in the repeat runs, not every such curve was filed as active; the % refers to the signal ratio; note: series mostly up to about 77 µM)
# In short: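 Screening used HEK 293T SBE-bla cells at 4,000/well. Test agents: 5 hr, 37 C. Detection: FRET substrate, 2 hr RT, then excitation 405 nm with emissions at 460 and 530 nm.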
# [15] = qHTS assay to identify small molecule agonists or antagonists of the thyroid stimulating hormone receptor (TSHR) signaling pathway - wild type cell line counter screen (AID 1259384; calls by dose curve; note: potency is the fitted concentration of half-maximal effect)
# In short: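 Counter screen in untransfected Hek293: compounds (15-point titration, triplicate) plus phosphodiesterase inhibitor Ro20-1724 added after 18 h plating; 30 min RT. Intracellular cAMP via competitive d2/cryptate immunoassay, 1 h incubation.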
# [16] = molecular target: Progesterone receptor (Homo sapiens) (UniProt P06401); experiment: qHTS assay to identify small molecule antagonists of the progesterone receptor (PR) signaling pathway (AID 1346795; active = well fitted inhibition curve with a large enough effect in the signal ratio in the repeat runs, not every such curve was filed as active; the % refers to the signal ratio)
# In short: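 Stimulus R5020 at 1 nM final; cells HEK293T PR-UAS-bla; medium with 2% charcoal-stripped FBS; compound exposure 16 hr at 37C, 5% CO2; detection by FRET beta-lactamase substrate, 2 hr, room temperature.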
# [17] = molecular target: Thyrotropin-releasing hormone receptor (Homo sapiens) (UniProt P34981); experiment: qHTS assay to identify small molecule antagonists of the thyrotropin-releasing hormone receptor (TRHR) signaling pathway (AID 1346877; active = well fitted inhibition curve with a large enough effect in the repeat runs, not every such curve was filed as active; note: series mostly up to about 51 µM)
# In short: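 Intracellular calcium fluorescence, read kinetically every second over 3 min, reports TRH-evoked signalling in HEK293 cells carrying TRHR. Test compounds were added 5 min ahead of a 1 nM TRH challenge.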
# [18] = molecular target: Thyrotropin-releasing hormone receptor (Homo sapiens) (UniProt P34981); experiment: qHTS assay to identify small molecule agonists of the thyrotropin-releasing hormone receptor (TRHR) signaling pathway (AID 1346891; calls by dose curve; note: series mostly up to about 58 µM)
# In short: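 Readout was intracellular calcium fluorescence in TRHR-Hek293 cells. Cells were incubated 18 h, dye-loaded 2 h at 37 °C, and treated with compound in agonist mode.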
# [19] = molecular target: Thyrotropin receptor (Homo sapiens) (UniProt P16473); experiment: qHTS assay to identify small molecule antagonists of the thyroid stimulating hormone receptor (TSHR) signaling pathway (AID 1259385; calls by dose curve; note: nearly all actives have a fitted effect of over 20% in size; note: potency is the fitted concentration of half-maximal effect)
# In short: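 Antagonist mode: compound-treated TSHR-expressing HEK293 cells were stimulated with 1.5 ng/mL TSH (final) in presence of Ro20-1724 for 30 min at RT. HTRF cAMP detection after 1 h; each compound tested at 15 concentrations, triplicate.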
# Estrogen receptor beta (Homo sapiens), sequence (Q92731 whole entry, looked up): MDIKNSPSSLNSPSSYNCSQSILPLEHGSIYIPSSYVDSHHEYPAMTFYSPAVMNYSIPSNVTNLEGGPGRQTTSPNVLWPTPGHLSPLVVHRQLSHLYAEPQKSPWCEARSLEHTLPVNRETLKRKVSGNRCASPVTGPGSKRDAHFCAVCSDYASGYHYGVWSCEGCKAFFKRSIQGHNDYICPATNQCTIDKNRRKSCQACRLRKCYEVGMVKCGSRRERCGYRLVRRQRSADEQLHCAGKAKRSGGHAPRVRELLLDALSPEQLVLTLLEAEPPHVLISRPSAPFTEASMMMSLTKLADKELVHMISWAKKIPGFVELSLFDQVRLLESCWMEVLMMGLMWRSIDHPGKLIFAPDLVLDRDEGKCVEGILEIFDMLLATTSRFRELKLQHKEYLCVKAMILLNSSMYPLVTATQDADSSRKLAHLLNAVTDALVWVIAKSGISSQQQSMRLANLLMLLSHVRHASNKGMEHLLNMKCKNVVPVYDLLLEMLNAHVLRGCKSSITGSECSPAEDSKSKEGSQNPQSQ
# Estrogen receptor (Homo sapiens), sequence (P03372 whole entry, looked up): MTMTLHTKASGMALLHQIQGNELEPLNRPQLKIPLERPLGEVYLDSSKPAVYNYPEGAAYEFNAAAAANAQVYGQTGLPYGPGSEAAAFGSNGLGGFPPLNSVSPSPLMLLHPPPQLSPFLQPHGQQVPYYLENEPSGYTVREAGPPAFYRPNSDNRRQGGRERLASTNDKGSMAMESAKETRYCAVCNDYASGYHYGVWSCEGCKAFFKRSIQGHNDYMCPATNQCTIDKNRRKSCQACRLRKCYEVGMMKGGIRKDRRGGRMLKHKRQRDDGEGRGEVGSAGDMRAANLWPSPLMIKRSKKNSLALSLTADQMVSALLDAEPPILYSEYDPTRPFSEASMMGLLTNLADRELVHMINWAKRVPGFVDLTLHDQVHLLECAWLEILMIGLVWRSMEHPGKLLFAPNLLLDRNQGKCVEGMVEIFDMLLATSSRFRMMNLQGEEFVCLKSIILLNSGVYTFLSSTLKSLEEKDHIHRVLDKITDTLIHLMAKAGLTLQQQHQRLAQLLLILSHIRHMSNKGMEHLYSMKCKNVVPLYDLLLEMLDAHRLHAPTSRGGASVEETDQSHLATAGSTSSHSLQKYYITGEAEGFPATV
# Thyrotropin-releasing hormone receptor (Homo sapiens), sequence (P34981 whole entry, looked up): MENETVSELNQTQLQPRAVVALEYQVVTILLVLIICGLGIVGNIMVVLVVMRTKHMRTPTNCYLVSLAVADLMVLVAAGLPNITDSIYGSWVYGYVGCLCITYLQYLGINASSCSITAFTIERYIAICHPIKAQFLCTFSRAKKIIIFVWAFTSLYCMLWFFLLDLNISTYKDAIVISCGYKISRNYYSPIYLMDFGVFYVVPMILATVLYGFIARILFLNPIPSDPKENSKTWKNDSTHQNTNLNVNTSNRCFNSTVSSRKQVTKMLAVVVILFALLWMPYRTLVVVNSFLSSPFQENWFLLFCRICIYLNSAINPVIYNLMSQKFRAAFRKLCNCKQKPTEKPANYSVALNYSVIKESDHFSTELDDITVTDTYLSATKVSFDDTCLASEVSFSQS
# Progesterone receptor (Homo sapiens), sequence (P06401 whole entry, looked up): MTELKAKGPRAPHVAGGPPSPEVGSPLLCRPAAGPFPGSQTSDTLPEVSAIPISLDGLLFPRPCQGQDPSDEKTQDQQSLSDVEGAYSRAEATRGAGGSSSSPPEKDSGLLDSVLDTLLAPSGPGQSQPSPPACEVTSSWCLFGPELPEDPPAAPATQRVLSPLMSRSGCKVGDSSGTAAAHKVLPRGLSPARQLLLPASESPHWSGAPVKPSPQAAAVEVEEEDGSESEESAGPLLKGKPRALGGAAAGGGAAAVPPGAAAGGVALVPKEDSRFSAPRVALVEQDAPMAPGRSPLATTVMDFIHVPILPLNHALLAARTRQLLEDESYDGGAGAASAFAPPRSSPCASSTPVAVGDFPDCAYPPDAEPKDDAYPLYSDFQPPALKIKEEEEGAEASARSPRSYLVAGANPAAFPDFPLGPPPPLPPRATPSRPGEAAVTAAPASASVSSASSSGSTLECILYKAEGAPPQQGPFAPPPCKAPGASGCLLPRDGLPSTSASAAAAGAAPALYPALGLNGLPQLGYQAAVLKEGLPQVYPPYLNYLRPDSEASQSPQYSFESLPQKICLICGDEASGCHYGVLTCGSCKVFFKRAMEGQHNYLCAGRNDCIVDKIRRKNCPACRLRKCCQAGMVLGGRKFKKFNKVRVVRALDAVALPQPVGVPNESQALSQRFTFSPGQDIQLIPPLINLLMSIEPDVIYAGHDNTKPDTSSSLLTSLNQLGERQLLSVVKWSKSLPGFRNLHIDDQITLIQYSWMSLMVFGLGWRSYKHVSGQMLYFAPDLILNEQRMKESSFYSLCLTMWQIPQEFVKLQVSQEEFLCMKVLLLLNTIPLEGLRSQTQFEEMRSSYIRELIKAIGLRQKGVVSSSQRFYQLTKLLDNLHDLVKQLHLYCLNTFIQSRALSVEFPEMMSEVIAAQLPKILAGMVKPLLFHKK
# Thyrotropin receptor (Homo sapiens), sequence (P16473 whole entry, looked up): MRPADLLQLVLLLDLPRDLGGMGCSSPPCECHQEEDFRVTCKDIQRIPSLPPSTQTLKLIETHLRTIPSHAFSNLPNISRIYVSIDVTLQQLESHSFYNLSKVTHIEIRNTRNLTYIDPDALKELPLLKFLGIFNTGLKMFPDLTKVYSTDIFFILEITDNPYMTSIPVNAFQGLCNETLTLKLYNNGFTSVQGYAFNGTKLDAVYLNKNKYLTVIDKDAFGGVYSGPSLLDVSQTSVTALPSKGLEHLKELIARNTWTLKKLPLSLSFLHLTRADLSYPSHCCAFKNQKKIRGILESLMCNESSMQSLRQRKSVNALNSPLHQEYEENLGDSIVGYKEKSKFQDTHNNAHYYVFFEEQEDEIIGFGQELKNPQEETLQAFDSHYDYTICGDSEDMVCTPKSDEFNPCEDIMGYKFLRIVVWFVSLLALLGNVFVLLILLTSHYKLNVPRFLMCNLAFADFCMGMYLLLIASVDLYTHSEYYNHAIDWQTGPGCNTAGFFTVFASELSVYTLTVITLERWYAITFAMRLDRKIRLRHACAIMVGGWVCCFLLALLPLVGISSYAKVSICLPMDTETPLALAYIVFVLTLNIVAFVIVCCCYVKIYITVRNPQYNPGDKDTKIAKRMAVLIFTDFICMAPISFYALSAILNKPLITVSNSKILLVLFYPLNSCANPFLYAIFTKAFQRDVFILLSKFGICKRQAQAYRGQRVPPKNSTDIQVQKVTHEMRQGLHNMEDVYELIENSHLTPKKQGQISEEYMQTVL
SMILES,Potency [1],Potency [2],Potency [3],Potency [4],Potency [5],Potency [6],Potency [7],Potency [8],Potency [9],Potency [10],Potency [11],Potency [12],outcome [13],Potency [14],Potency [15],Potency [16],outcome [17],Potency [18],Potency [19]
COCC(C)OC(C)=O (stereo not given),inactive,inactive,inactive,inactive,inactive,inactive,inactive,inactive,inactive,inactive,inactive,inactive,inactive,inactive,,,,,
COc1ccc(C)cc1[N+](=O)[O-],inactive,inactive,inactive,inactive,inactive,inactive,,inactive,inactive,inactive,inactive,inactive,inactive,inactive,inactive,inactive,inactive,inactive,
CC(=O)c1cccc([N+](=O)[O-])c1,inactive,inactive,inactive,inactive,inactive,inactive,,inactive,inactive,inactive,inactive,inactive,inactive,inactive,,inactive,inactive,inactive,
C1CCCNCCC1,inactive,inactive,inactive,inactive,inactive,inactive,,inactive,inactive,inactive,inactive,inactive,inactive,inactive,inactive,inactive,,,inactive
CCCCCCCCCCCCCCCCCCOS(=O)(=O)O,inactive,inactive,48.6 µM (active),inactive,48.6 µM (active),,inactive,inactive,inactive,54.5 µM (active),48.6 µM (active),inactive,inactive,inactive,inactive,inactive,,inactive,68.6 µM (active)
CC(C)(CO)[N+](=O)[O-],inactive,inactive,inactive,inactive,inactive,inactive,,inactive,inactive,inactive,inactive,inactive,inactive,inactive,,inactive,inactive,inactive,
Cc1cccc(C)c1NC(=O)CN(CC(=O)O)CC(=O)O,inactive,inactive,inactive,inactive,inactive,inactive,,inactive,inactive,inactive,,inactive,inactive,inactive,inactive,inactive,inactive,inactive,inactive
CC(C)(COC(=O)c1ccccc1)COC(=O)c1ccccc1,inactive,inactive,inactive,inactive,inactive,inactive,,inactive,inactive,inactive,,inactive,inactive,inactive,inactive,,inactive,inactive,inactive
O=C(O)C(S)C(S)C(=O)O (stereo not given),inactive,inactive,inactive,inactive,inactive,inactive,,inactive,inactive,inactive,inactive,inactive,,inactive,inactive,inactive,,,inactive
CCC(C)c1cc(C(C)(C)C)c(O)c(C(C)(C)C)c1 (stereo not given),inactive,inactive,inactive,inactive,inactive,inactive,,inactive,inactive,inactive,inactive,inactive,,inactive,inactive,,,inactive,inactive
OCc1cc(C(O)CNCCCCCCOCCCCc2ccccc2)ccc1O (stereo not given),6.68 µM (active),inactive,16.8 µM (active),26.6 µM (active),21.1 µM (active),,inactive,11.9 µM (active),inactive,inactive,inactive,inactive,inactive,inactive,0.0009 µM (active),,inactive,inactive,inactive
CCCCCCCN,inactive,inactive,inactive,inactive,inactive,inactive,,inactive,inactive,inactive,inactive,inactive,inactive,inactive,inactive,inactive,inactive,inactive,inactive
CC(CC=O)c1ccccc1 (stereo not given),54.5 µM (active),inactive,inactive,inactive,inactive,inactive,,inactive,inactive,inactive,inactive,inactive,inactive,inactive,inactive,,inactive,inactive,inactive
O=C(Cl)c1cc(C(=O)Cl)cc(C(=O)Cl)c1,inactive,inactive,inactive,inactive,inactive,,inactive,inactive,,,inactive,inactive,inactive,inactive,inactive,,,inactive,68.6 µM (active)
